Source: PubChem
HT1080-NT tox: kills 2HG-producing HT-1080-NT fibrosarcoma cells; 360,000 tested, 1.6% active; Potency, µM (highest dose often 46.1 µM), actives largely listed as cytotoxic; HT-1080-NT fibrosarcoma viability, CellTiter-Glo ATP luminescence, 48 h; AID 686970;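 also: NT is the 2HG producing partner of a matched IDH1 knockdown line; nearly all actives have a fitted effect of over 55% in size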
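Viability by CellTiter-Glo luminescence after 48 h compound exposure at 37C of HT-1080-NT cells (750/well, RPMI, 5% FBS). % activity scaled between DMSO wells and medium-only wells, then curve-fitted and categorized by curve class.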
IL-1B inflam inh: blocks inflammasome-driven IL-1 beta release. THP-1 LPS/ATP IL-1B secretion, AlphaLISA, 16 h; hits give low values. activity change, % at 57.5 µM. 360,000 tested, 4.7% active; in the data active = activity change below about -50%; inconclusive = mostly about -30% to -49%
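Secreted IL-1B measured by AlphaLISA bead assay after 16 h compound exposure of THP-1 cells; compounds (final up to 57.5 uM) added 1 h before LPS (250 ng/mL) and ATP (1.25 mM) stimulation; lower signal means less secretion.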
TDP1 cell noCPT: qHTS for Inhibitors of human tyrosyl-DNA phosphodiesterase 1 (TDP1): qHTS in cells in absence of CPT. 420,000 tested, 15% active. AID 686978, 2013. DT40 Tdp1-/- hTDP1 cells, no CPT, ATP luminescence, 48 h. Potency, µM (series often up to 46.2 µM), actives largely listed as inhibitors; also: nearly all actives have a fitted effect of over 55% in size
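No-CPT arm: Tdp1-/-;hTDP1 DT40 cells (400/well) plus compounds, incubated ≥48 hr at 37 °C. Readout CellTiter-Glo luminescence.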
TDP1 cell CPT: growth inhibition of DT40 Tdp1-/-;hTDP1 cells with camptothecin (screen for TDP1 inhibitors); chicken DT40 Tdp1-/-;hTDP1 cells + 20 nM CPT, ATP luminescence, 48 h; Potency, µM (doses to about 46.2 µM), most hits filed as inhibitors; 420,000 tested, 12% active; AID 686979; also: nearly all actives have a fitted effect of over 55% in size
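Chicken DT40 Tdp1-/- cells stably complemented with human TDP1 were seeded at 400 cells/well in medium containing 20 nM camptothecin, exposed to pin-transferred compounds, and grown at 37 °C for at least 48 hr. Viability was read as ATP luminescence.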
HT1080 IDH1KD tx: HT-1080 IDH1 knockdown cell toxicity (counter line); HT-1080 IDH1 knockdown viability, ATP luminescence, 48 h; Potency, µM (doses to about 46.1 µM), most hits filed as cytotoxic; 360,000 tested, 2% active
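IDH1KD HT-1080 cells, 750/well, RPMI + 5% FBS; compound pinned after 2 h settling; 48 h, 37 °C; CellTiter-Glo luminescence; % activity normalised to DMSO and no-cell wells; curves fitted, classed by r2 and efficacy.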
Large screens that a line does not name were inactive. Hits are enriched below; roughly 19% of the tested compounds scored in any of these assays. Unless noted, calls follow the shape of the dose curve; as a rule, active = well fitted curve in the direction sought with a large enough effect; inconclusive = small, poorly fitted or top-dose-only effect, or another doubt; inactive = no such curve, though single readings can be large; an effect the other way counts as inactive or inconclusive.

O=C(NCc1cccc(C(F)(F)F)c1)c1ccc2sc(C3=C[C@@H](O)[C@@H](O)[C@@H](CO)O3)nc2c1	TDP1 cell noCPT 12µM, TDP1 cell CPT 12µM
C=CCn1c(SCC(=O)Nc2cc(C)on2)nc2sc(C)c(C)c2c1=O	TDP1 cell noCPT 6.5µM, TDP1 cell CPT inconclusive
O=C1[C@H]2CCC=C[C@H]2[C@H](c2ccccc2Br)N1Cc1ccccc1	TDP1 cell noCPT inconclusive, TDP1 cell CPT inconclusive
COC(=O)/C=C1\OCc2cccc(C)c21	IL-1B inflam inh inconclusive
COc1cc(/C=C/C(=O)N2CCN(Cc3ccccc3)CC2)cc(OC)c1OC	TDP1 cell noCPT 18µM
COc1ccc(NC(=O)C2(C)CCN2C(=O)Cc2ccccc2)cc1OC (configuration not stated)	TDP1 cell noCPT inconclusive, TDP1 cell CPT inconclusive, HT1080 IDH1KD tx inconclusive
CCn1c(=N)c(C(=O)NCC2CCCO2)cc2c(=O)n3cc(C)ccc3nc21 (configuration not stated)	none (no result: HT1080-NT tox, IL-1B inflam inh, HT1080 IDH1KD tx)
COC(=O)C1=CN(c2ccc(OC)cc2)C(N)=C(C#N)C1c1ccccc1F (configuration not stated)	HT1080-NT tox inconclusive, TDP1 cell noCPT 13µM, TDP1 cell CPT 10µM, HT1080 IDH1KD tx inconclusive
COCCN1CN(S(=O)(=O)c2cccc(Cl)c2)c2nc3ccccc3nc21	none
COc1cc(C(=O)Nc2sc3c(c2C(N)=O)CCC(C)C3)cc(OC)c1OC (configuration not stated)	TDP1 cell CPT inconclusive (no result: HT1080-NT tox, IL-1B inflam inh, HT1080 IDH1KD tx)
C=C(C)Cn1c(SCC(=O)c2ccccc2)nc2sc3c(c2c1=O)CCCC3	TDP1 cell noCPT inconclusive (no result: HT1080-NT tox, IL-1B inflam inh, HT1080 IDH1KD tx)
Cc1ccc(Cl)cc1NC(=O)c1oc2ccc(S(=O)(=O)N(C)C3CCCCC3)cc2c1C	TDP1 cell noCPT inconclusive, TDP1 cell CPT 21µM (no result: HT1080-NT tox, IL-1B inflam inh, HT1080 IDH1KD tx)
CC(C)c1ccc(NC(=O)Cc2ccc(NC3=NC4CS(=O)(=O)CC4S3)cc2)cc1 (configuration not stated)	none
CCCNC(=O)Cn1sc2nc(C)cc(C)c2c1=O	IL-1B inflam inh inconclusive, TDP1 cell noCPT 4.11µM, TDP1 cell CPT 3.66µM, HT1080 IDH1KD tx inconclusive
Cc1c(C(=O)NN2CCOCC2)oc2ccccc12	none
Cn1c(=O)n(C)c2cc(N3CCOCC3)c(NS(=O)(=O)c3ccc(Br)cc3)cc21	TDP1 cell noCPT inconclusive, TDP1 cell CPT 15µM (no result: HT1080-NT tox, IL-1B inflam inh, HT1080 IDH1KD tx)
O=C(N/N=C/c1cccnc1)c1cc(-c2cccs2)nc2ccccc12	HT1080-NT tox inconclusive, TDP1 cell noCPT 16µM, TDP1 cell CPT inconclusive, HT1080 IDH1KD tx inconclusive
O=S(=O)(c1ccccc1)N1CCN(Cc2c(O)ccc3ccccc23)CC1	IL-1B inflam inh inconclusive
COC(=O)C1=CN(C)C=C(C(=O)OC)C1c1ccc(O)c(OC)c1	none
COc1ccc(C2C(C(C)=O)=C(O)C(=O)N2c2nccs2)c(OC)c1 (configuration not stated)	TDP1 cell noCPT inconclusive
CCOc1ccccc1N1CC(C(=O)Nc2cccc(S(=O)(=O)N3CCCCC3)c2)CC1=O (configuration not stated)	TDP1 cell noCPT 23.1µM, TDP1 cell CPT inconclusive
COc1cc2c(C#CCCCO)c(-c3ccsc3)oc(=O)c2cc1OC	TDP1 cell noCPT 9.2µM, TDP1 cell CPT 23µM
O=[N+]([O-])c1ccc(NC2CCN(Cc3ccccc3)CC2)c([N+](=O)[O-])c1	HT1080-NT tox inconclusive, TDP1 cell noCPT 21µM, TDP1 cell CPT inconclusive
COc1ccc(OC)c(S(=O)(=O)Nc2ccc3c(c2)C(=O)OC3)c1	HT1080-NT tox 18.4µM, TDP1 cell noCPT 8.2µM, TDP1 cell CPT 11.6µM, HT1080 IDH1KD tx 20.6µM
COCCNC(=O)c1c[nH]c2ccc(S(=O)(=O)N3CCc4ccccc43)cc2c1=O	HT1080-NT tox 2.3µM, IL-1B inflam inh inconclusive, TDP1 cell noCPT 6.5µM, TDP1 cell CPT 15µM, HT1080 IDH1KD tx 2.3µM
CC(C)[C@H](NC(=O)C1CCN(S(=O)(=O)c2ccccc2)CC1)C(=O)NCc1ccncc1	none
COc1cccc(-n2c(-c3ccco3)nc3c(cnn3-c3ccccc3C)c2=O)c1	TDP1 cell noCPT 18µM, TDP1 cell CPT 21µM (no result: HT1080-NT tox, IL-1B inflam inh, HT1080 IDH1KD tx)
Cc1ccc(CNC(=O)c2ccc(N3CCC4(CC3)CC(c3ccccc3)=NO4)c([N+](=O)[O-])c2)cc1	TDP1 cell noCPT inconclusive, TDP1 cell CPT inconclusive
CCOC(=O)c1ccccc1NC(=O)COC(=O)CCC1CCCC1	none
Cc1c(NC(=O)c2sc3ccccc3c2Cl)cccc1-c1nc2ccccc2o1	none (no result: HT1080-NT tox, IL-1B inflam inh, HT1080 IDH1KD tx)
COc1c2c(cc3c1C(CC(=O)c1c(O)c(OC)c4occc4c1OC)[N+](C)(C)CC3)OCO2 (configuration not stated)	none (no result: HT1080-NT tox, IL-1B inflam inh, HT1080 IDH1KD tx)
CS(=O)(=O)N(CC(=O)N1CCc2ccccc2C1)c1ccccc1F	none
COc1cc(/C=N/Nc2ccc([N+](=O)[O-])cn2)cc(OC)c1O	HT1080-NT tox inconclusive, TDP1 cell noCPT inconclusive, HT1080 IDH1KD tx inconclusive
Cc1cccc(NC(=S)N(CCc2nc3cc(C)c(C)cc3[nH]2)Cc2cccnc2)c1	none
O=C(NCCCOc1cccc(CN2CCCCC2)c1)c1ccc(Cl)c(Cl)c1	HT1080-NT tox 21µM, IL-1B inflam inh inconclusive, TDP1 cell noCPT 13µM, TDP1 cell CPT 18µM, HT1080 IDH1KD tx 23µM
O=C(NNC(=S)Nc1ccc(Cl)cc1Cl)c1cccnc1	none
COc1cccc(C(NC(C)=O)c2nc(-c3ccc(C)c(C)c3)cs2)c1 (configuration not stated)	TDP1 cell noCPT inconclusive, TDP1 cell CPT inconclusive
CCOc1ccccc1-c1noc(CSc2nnc(-c3ccncc3)n2-c2ccc(F)cc2)n1	TDP1 cell noCPT 16.4µM (no result: HT1080-NT tox, IL-1B inflam inh, HT1080 IDH1KD tx)
COc1ccc(NC(=O)[C@@H](NC(=O)c2ccccc2)C(C)C)cc1S(=O)(=O)N1CCCCC1	TDP1 cell noCPT inconclusive, TDP1 cell CPT inconclusive
Cc1cccc(-c2noc(CN(C(=O)C(c3ccccc3)c3ccccc3)C(C)C)n2)c1	TDP1 cell noCPT 16µM, TDP1 cell CPT inconclusive
CCN1C(=O)[C@H]2[C@@H](c3ccc(C(F)(F)F)cc3)N[C@]3(CCCN(Cc4ccc(C(F)(F)F)cc4)C3=O)[C@H]2C1=O	TDP1 cell noCPT 11.6µM, TDP1 cell CPT 11.6µM
COc1ccc(CN2CCC(CO)(Cc3ccccc3C(F)(F)F)CC2)c(F)c1	IL-1B inflam inh inconclusive, TDP1 cell noCPT 18µM, TDP1 cell CPT 16µM
CCc1nc2nc(C)c(NS(=O)(=O)c3ccc(C)c(C)c3)c(=O)n2[nH]1	none
O=C(NC(=S)Nc1ccccc1N1CCOCC1)c1ccccc1F	TDP1 cell noCPT inconclusive, TDP1 cell CPT inconclusive
O=c1oc2ccc(Br)cc2cc1S(=O)(=O)c1ccc(F)cc1	HT1080-NT tox inconclusive, IL-1B inflam inh -77.8, HT1080 IDH1KD tx 14.6µM
Cc1ccc(NC(=O)c2ccc3c(c2)C(=O)N(c2cc(C)ccc2C)C3=O)nc1	TDP1 cell CPT inconclusive
Oc1[nH]c(=S)sc1C=C1N=c2ccccc2=N1	none (no result: IL-1B inflam inh)
COC(C[C@H]1O[C@H]1C(=O)[C@@H](C)OCc1ccccc1)OC	TDP1 cell noCPT inconclusive, TDP1 cell CPT 10µM
CC1CCC(C(=O)c2c(O)c3ccccc3oc2=O)CC1 (configuration not stated)	IL-1B inflam inh -94, TDP1 cell noCPT 18µM, TDP1 cell CPT 18µM
